According to PubChem BioAssay (NCI):
About 83,000 compounds went through this panel and 20% of them were active in at least one assay; those are over-represented in the sample as a whole.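 Compound tested at a single concentration for 48 hours in 96-well plates; a percent growth value below 10 was scored as active.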 Activity calls are given as the source filed them.

Assays:
Assay in all cases: NCI-60 one-dose screen, 48 h (100 = growth as untreated, 0 = no growth, -100 = all killed)
Conditions in all cases: 10 µM unless noted
T-47D breast = test system: T-47D breast
BT-549 breast = test system: BT-549 breast
MDA-MB-435 melanoma = test system: MDA-MB-435 melanoma
SW-620 colon = test system: SW-620 colon
MCF7 breast = test system: MCF7 breast
HCT-116 colon = test system: HCT-116 colon
KM12 colon = test system: KM12 colon
HCC-2998 colon = test system: HCC-2998 colon

Measured: growth

COc1cccc(C2=NN3C(C2)c2cc(Br)cc(OC)c2OC32CCN(Cc3ccccc3)CC2)c1 (stereo unspecified)
inactive: T-47D breast 108% | BT-549 breast 110% | MDA-MB-435 melanoma 98.3% | SW-620 colon 96.3% | MCF7 breast 96.3% | HCT-116 colon 114% | KM12 colon 103%

Cc1cc(N2CCSCC2)nc(NC2CCCC(Nc3ccnc4cc(Cl)ccc34)C2)n1 (stereo unspecified)
active: T-47D breast -37.2% | BT-549 breast -60.2% | MDA-MB-435 melanoma -88.5% | SW-620 colon -60.8% | MCF7 breast -36.3% | HCT-116 colon -65.6% | HCC-2998 colon -58.3% | KM12 colon 8.04%

C#CCOc1ccc2ncnc(NCc3cccc(NC(=O)CCl)c3)c2c1
inactive: T-47D breast 33.2% [8.25 µM] | BT-549 breast 46.6% [8.25 µM] | MDA-MB-435 melanoma 53.4% [8.25 µM] | SW-620 colon 19.9% [8.25 µM] | MCF7 breast 15.5% [8.25 µM] | HCT-116 colon 14.6% [8.25 µM] | KM12 colon 59.7% [8.25 µM]

COc1ccc(-c2nc(SCC(=O)Nc3ccc(C(=O)/C=C/c4ccc(Cl)cc4)cc3)[nH]c(=O)c2C#N)cc1
inactive: T-47D breast 61.8% | BT-549 breast 84% | MDA-MB-435 melanoma 41.9% | SW-620 colon 102% | MCF7 breast 41% | KM12 colon 102%
active: HCT-116 colon 2.43%

COc1cc(-c2nc3cc(Cl)c(Cl)cc3[nH]2)ccc1OCC(=O)N=Nc1c(O)[nH]c2ccccc12
active: T-47D breast -63.4% | BT-549 breast -90.3% | MDA-MB-435 melanoma -94.9% | SW-620 colon -46.9% | MCF7 breast -76.1% | HCT-116 colon -75.6% | KM12 colon -81.5%

CCOc1ccc(-n2nc(C(=O)Nc3cc(OC)c(OC)c(OC)c3)nc2-c2cc(OC)c(OC)c(OC)c2)cc1
inactive: T-47D breast 51.4% | BT-549 breast 91.4% | MDA-MB-435 melanoma 79.6% | SW-620 colon 95.5% | MCF7 breast 83.2% | HCT-116 colon 75.8% | KM12 colon 81.8%

C=C(C)[C@@H]1CC[C@]2(C(=O)OC)CC[C@]3(C)[C@H](CC[C@@H]4[C@@]5(C)C/C(=C/c6cccc(I)c6)C(=O)C(C)(C)[C@@H]5CC[C@]43C)[C@@H]12
inactive: T-47D breast 93.6% | BT-549 breast 101% | MDA-MB-435 melanoma 96.6% | SW-620 colon 101% | MCF7 breast 89.2% | HCT-116 colon 95.4% | KM12 colon 101%

COc1cc2c(cc1O)CC[C@@H]1[C@@H]2CC[C@]2(C)[C@@H](NCCN(C)C)CC[C@@H]12
active: T-47D breast -64.5% | BT-549 breast -84.3% | MDA-MB-435 melanoma -78.9% | SW-620 colon -80.4% | MCF7 breast -75.8% | HCT-116 colon -90.6% | KM12 colon -82.4%

COc1ccc(/C=C2\Oc3cc(OCCCCN4CCCC4)ccc3C2=O)cc1
inactive: T-47D breast 87.8% | BT-549 breast 82.3% | MDA-MB-435 melanoma 96.5% | SW-620 colon 13.4% | MCF7 breast 39.6% | HCC-2998 colon 91% | KM12 colon 70.5%
active: HCT-116 colon 5.32%

NC(=NC1C2CC3CC(C2)CC1C3)Nc1ccc(I)cc1 (stereo unspecified)
active: T-47D breast 2.31% | MCF7 breast 9.29% | HCT-116 colon 8.08%
inactive: BT-549 breast 53.7% | MDA-MB-435 melanoma 30.7% | SW-620 colon 20.9% | KM12 colon 45.9%

CNC(=O)c1cc(Oc2ccc(NC(=O)Nc3ccc(Cl)c(OC(F)(F)F)c3)c(F)c2)ccn1
inactive: BT-549 breast 60.4% | MDA-MB-435 melanoma 19.4% | SW-620 colon 43.1% | MCF7 breast 17.1% | HCT-116 colon 14% | KM12 colon 13.3%
active: T-47D breast -2.82%

Cc1cc(C)nc(SC2=C(Nc3cc(Cl)ccc3O)C(=O)N(Cc3ccccc3)C2=O)n1
inactive: T-47D breast 60.8% [30 µM] | BT-549 breast 85.2% [30 µM] | MDA-MB-435 melanoma 71.6% [30 µM] | SW-620 colon 91.8% [30 µM] | MCF7 breast 46.4% [30 µM] | HCT-116 colon 83% [30 µM]
active: KM12 colon -23.1% [30 µM]

CC1=CC(C)(C)Nc2ccc(Cc3ccc4c(c3)C(C)=CC(C)(C)N4)cc21
inactive: T-47D breast 76.2% | BT-549 breast 80.1% | MDA-MB-435 melanoma 120% | SW-620 colon 130% | MCF7 breast 84.2% | HCT-116 colon 83.5% | KM12 colon 105%

CS(=O)(=O)c1ccc(-n2nc(-c3ccc(Br)cc3)c3ccccc3c2=O)cc1
inactive: T-47D breast 86.5% | BT-549 breast 91.1% | MDA-MB-435 melanoma 103% | SW-620 colon 104% | MCF7 breast 85.9% | HCT-116 colon 96.7% | KM12 colon 102%

N#CCCN=Nc1c(O)[nH]c2ccc([N+](=O)[O-])cc12
inactive: T-47D breast 93.1% | BT-549 breast 107% | MDA-MB-435 melanoma 111% | SW-620 colon 99.9% | MCF7 breast 86.8% | HCT-116 colon 96.5% | KM12 colon 101%

COc1cc2c(cc1O)CC[C@@H]1[C@@H]2CC[C@]2(C)[C@@H](OCCCN(C)C)CC[C@@H]12
active: T-47D breast -48.9% | BT-549 breast -54.4% | MDA-MB-435 melanoma -61.8% | SW-620 colon -43.1% | MCF7 breast -68.9% | HCT-116 colon -71% | KM12 colon -48.5%

C=C1C(=O)O[C@H]2[C@H]1CC/C(COC(=O)NCc1ccc(OC)c(OC)c1)=C\CC[C@@]1(C)O[C@@H]21
inactive: T-47D breast 30.2% | BT-549 breast 75.2% | MDA-MB-435 melanoma 54.8% | SW-620 colon 14.1% | MCF7 breast 34.5% | KM12 colon 90.9%
active: HCT-116 colon 7.17%

CCOc1nc(-c2ccccc2)cc2c(O)c(C(=O)O)[nH]c(=O)c12
inactive: T-47D breast 97.9% | BT-549 breast 108% | MDA-MB-435 melanoma 109% | SW-620 colon 114% | MCF7 breast 103% | HCT-116 colon 105% | KM12 colon 93.4%

CCOc1nc(-c2ccccc2)cc2c(O)c(C(=O)N/N=C/c3ccc(O)cc3O)[nH]c(=O)c12
inactive: T-47D breast 34.3% | BT-549 breast 58.9% | MDA-MB-435 melanoma 48.3% | SW-620 colon 44.6% | MCF7 breast 46.3% | HCT-116 colon 18.6% | KM12 colon 42.3%

NCCNc1nc(Nc2ccc(-c3nc4ccccc4[nH]3)cc2)c2cn[nH]c2n1
inactive: T-47D breast 60.8% | BT-549 breast 80.2% | MDA-MB-435 melanoma 94% | SW-620 colon 28.4% | MCF7 breast 39.2% | HCT-116 colon 14.9% | KM12 colon 25.2%

COc1ccc(CN2c3ccccc3Oc3ccccc32)cc1O
active: MDA-MB-435 melanoma 9.49%
inactive: T-47D breast 30.6% | BT-549 breast 39.9% | SW-620 colon 27% | MCF7 breast 27.3% | HCT-116 colon 13.7% | KM12 colon 20.9%

O=c1oc2c(C(F)(F)F)cccc2cc1-c1csc(Nc2ccc(OCCF)cc2)n1
inactive: T-47D breast 71.1% | BT-549 breast 31.5% | SW-620 colon 26.1% | MCF7 breast 15.3%
active: MDA-MB-435 melanoma -22.9% | HCT-116 colon -26.3% | KM12 colon 2.28%

Cc1ccc2c(c1)C(=O)/C(=C/c1cccc(OCC(=O)c3ccc(Cl)cc3)c1)CS2
inactive: T-47D breast 84.9% | BT-549 breast 101% | MDA-MB-435 melanoma 65.3% | SW-620 colon 25.1% | MCF7 breast 47.4% | HCT-116 colon 52.9% | KM12 colon 60.3%

COc1nc2c(c(=O)n1C)CN(Cc1ccccc1)C=N2
inactive: T-47D breast 67.1% | MDA-MB-435 melanoma 117% | SW-620 colon 99.6% | MCF7 breast 101% | HCT-116 colon 107% | KM12 colon 98.9%
active: BT-549 breast -4.81%

CN1CCN(c2nc(NCCCNc3ccnc4cc(Cl)ccc34)c3ccccc3n2)CC1
active: MDA-MB-435 melanoma -22.4%
inactive: T-47D breast 40.7% | BT-549 breast 74.5% | SW-620 colon 15.7% | MCF7 breast 29.9% | HCT-116 colon 37.3% | KM12 colon 41.9%

COc1ccc(CN2c3ccccc3Sc3ccccc32)c(C(F)(F)F)c1
active: MDA-MB-435 melanoma -33.6% | HCT-116 colon 7.74%
inactive: T-47D breast 25.9% | BT-549 breast 53.5% | SW-620 colon 25.8% | MCF7 breast 24.5% | KM12 colon 20%

COc1ccc(-c2nnc(SCC(=O)c3ccc(Cl)cc3)o2)cc1
inactive: T-47D breast 89.6% | BT-549 breast 105% | MDA-MB-435 melanoma 108% | SW-620 colon 107% | MCF7 breast 108% | HCT-116 colon 107% | KM12 colon 102%
